According to the supplement of paper PMC8975748:
Where a name gives a salt, the structure may show the parent alone.

system: Saccharomyces cerevisiae BY4741 SeMeCo community; assay: z-score of subpopulation abundance vs DMSO median, subpopulation auxotrophic for LU; higher = larger share of this subpopulation than in DMSO controls; conditions: 10 µM; 24 h; SM minimal medium; subpopulation (auxotrophy): LU
Protocol: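 Fluorescent four-plasmid SeMeCo (self-establishing metabolically cooperating S. cerevisiae BY4741 community; plasmids pH-mRuby2, pL-mWasabi, pU-eCFP, pM-TagRFP657) was grown 24 h in minimal SM medium with each Selleck FDA-approved drug at 10 µM in 384-well plates. Cells were fixed and imaged by high-content confocal microscopy. For each auxotrophic subpopulation (and the prototroph), a z-score gives the deviation from the DMSO vehicle-control population median.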

SMILES | z-score of subpopulation abundance
C[n+]1ccccc1C=NO [Pralidoxime Iodide] | 0.19
CCN1CCCC1CNC(=O)c1cc(S(N)(=O)=O)ccc1OC (stereo not given) [Sulpiride] | -0.37
CC[C@@H](CO)NCCN[C@@H](CC)CO [Ethambutol 2HCl] | 1.65
NC(=N\CCCCCC/N=C(N)/N=C(\N)Nc1ccc(Cl)cc1)/N=C(\N)Nc1ccc(Cl)cc1 [Chlorhexidine diacetate] | -1.43
Cc1c(OCC(F)(F)F)ccnc1C[S@@+]([O-])c1nc2ccccc2[nH]1 [Dexlansoprazole] | 0.17
OCCOc1ccc(/C(=C(/CCCl)c2ccccc2)c2ccccc2)cc1 [Ospemifene] | -1.59
NCC[C@H](O)C(=O)N[C@@H]1C[C@H](N)[C@@H](O[C@H]2O[C@H](CN)[C@@H](O)[C@H](O)[C@H]2O)[C@H](O)[C@H]1O[C@H]1O[C@H](CO)[C@@H](O)[C@H](N)[C@H]1O [Amikacin disulfate] | 0.07
CCCCc1oc2ccc(NS(C)(=O)=O)cc2c1C(=O)c1ccc(OCCCN(CCCC)CCCC)cc1 [Dronedarone HCl] | 0.61
O=C(c1ccc(OCCN2CCCCC2)cc1)c1c(-c2ccc(O)cc2)sc2cc(O)ccc12 [Raloxifene] | -2.15
COCC1=C(C(=O)OC(C)OC(=O)OC(C)C)N2C(=O)[C@@H](NC(=O)/C(=N\OC)c3csc(N)n3)[C@H]2SC1 (stereo not given in full) [Cefpodoxime proxetil] | 0.31
CC(C)c1c(C(=O)Nc2ccccc2)c(-c2ccccc2)c(-c2ccc(F)cc2)n1CC[C@@H](O)C[C@@H](O)CC(=O)O [Atorvastatin Calcium] | 2.65
C[N+]1(C)CCC(=C(c2ccccc2)c2ccccc2)CC1 [Diphemanil Methylsulfate] | -0.26
CS(=O)(=O)c1ccc([C@@H](O)[C@@H](CF)NC(=O)C(Cl)Cl)cc1 [Florfenicol] | -0.09
CO[C@@H]1[C@@H](OC(N)=O)[C@@H](O)[C@H](Oc2ccc3c(O)c(NC(=O)c4ccc(O)c(CC=C(C)C)c4)c(=O)oc3c2C)OC1(C)C [Novobiocin Sodium] | 0.73
CC(=O)OCC(COC(C)=O)OC(C)=O [Triacetin] | -0.81
CCN(CC)CCOc1ccc2c(c1)C(=O)c1cc(OCCN(CC)CC)ccc1-2 [Tilorone dihydrochloride] | -0.27
C[C@]1(Cn2ccnn2)[C@H](C(=O)O)N2C(=O)C[C@H]2S1(=O)=O [Tazobactam] | 0.66
CCOC(=O)c1ccc(N)cc1 [Benzocaine] | -1.24
N=C(N)NC(=O)c1nc(Cl)c(N)nc1N [Amiloride HCl] | -0.38
CC(=O)C1C(=O)C=C(C)OC1=O (stereo not given) [Sodium dehydroacetate] | 2.06

SMILES | z-score of subpopulation abundance
O=C1CCc2ccc(OCCCCN3CCN(c4cccc(Cl)c4Cl)CC3)cc2N1 [Aripiprazole] | 0.61
CC[C@H]1OC(=O)C[C@@H](O)[C@H](C)[C@@H](O[C@@H]2O[C@H](C)[C@@H](O)[C@H](N(C)C)[C@H]2O)[C@@H](CCN2C[C@H](C)C[C@H](C)C2)C[C@@H](C)C(=O)/C=C/C(C)=C/[C@@H]1CO[C@@H]1O[C@H](C)[C@@H](O)[C@@H](OC)[C@H]1OC [Tilmicosin phosphate] | -0.57
CCOc1ccc2nc3cc(N)ccc3c(N)c2c1 [Ethacridine lactate monohydrate] | -7.71
CN(C)[C@@H](CCOc1cccc2ccccc12)c1ccccc1 [Dapoxetine HCl] | 0.55
CCn1cc(C(=O)O)c(=O)c2cc(F)c(N3CCN(C)CC3)cc21 [Pefloxacin Mesylate Dihydrate] | -0.04
O=C1C(=O)c2ccccc2C(O)=C1C1CCC(c2ccc(Cl)cc2)CC1 (stereo not given) [Atovaquone] | 0.47
Clc1ccc(C(Cn2ccnc2)OCc2ccc(Sc3ccccc3)cc2)c(Cl)c1 (stereo not given) [Fenticonazole Nitrate] | 4.88
Nc1ccc(S(=O)(=O)Nc2ncccn2)cc1 [Sodium sulfadiazine] | 0.3
CCc1c(C)[nH]c2c1C(=O)C(CN1CCOCC1)CC2 (stereo not given) [Molindone hydrochloride] | -0.32
N#Cc1ccc(Oc2ccc3c(c2)COB3O)cc1 [Crisaborole (AN2728)] | 4.21
Cc1nc2n(c(=O)c1CCN1CCC(c3noc4cc(F)ccc34)CC1)CCCC2 [Risperidone] | 0.52
Cc1ccc(-c2cc(C(F)(F)F)nn2-c2ccc(S(N)(=O)=O)cc2)cc1 [Celecoxib] | -0.19
Nc1ccc(S(N)(=O)=O)cc1 [Sulfanilamide] | -0.14
Cc1nccn1CC1CCc2c(c3ccccc3n2C)C1=O (stereo not given) [Ondansetron Hydrochloride Dihydrate] | -0.34
CCCCCNC(=N)N/N=C/c1c[nH]c2ccc(OC)cc12 [Tegaserod Maleate] | 0.84
OCCN1CCN(CCCN2c3ccccc3Sc3ccc(C(F)(F)F)cc32)CC1 [Fluphenazine dihydrochloride] | 0.63
CC1=C[C@H]2C(=O)O[C@H]3C[C@@H](C/C=C(\C)C[C@@H](C)/C=C/C=C4\CO[C@H](/C1=N\O)[C@@]42O)O[C@@]1(CC[C@H](C)[C@@H](C)O1)C3.CC[C@H]1O[C@]2(CC[C@@H]1C)C[C@@H]1C[C@@H](C/C=C(\C)C[C@@H](C)/C=C/C=C3\CO[C@@H]4/C(=N\O)C(C)=C[C@@H](C(=O)O1)[C@]34O)O2 [Milbemycin Oxime] | -0.7
Cc1c(-c2ccccc2)oc2c(C(=O)OCCN3CCCCC3)cccc2c1=O [Flavoxate HCl] | 1.88
C=C1CCN([C@H](C)[C@](O)(Cn2cncn2)c2ccc(F)cc2F)CC1 [Efinaconazole] | -1.98
Oc1c(Cl)cc(Cl)c2cccnc12 [Chloroxine] | 11.5
